The source of these data is ChEMBL document CHEMBL4513216, “Probing the Open Global Health Chemical Diversity Library for Multistage-Active Starting Points for Next-Generation Antimalarials” (ACS Infect Dis, 2020).

Hit rate of the full screen: of about 65,000 compounds, about 2,100 (3.2%) showed an effect of 50% or more. The median lay at about -52%. Many of the other results were omitted from the sample, so strong results are more common in it than they were.

For this assay, the system named is Plasmodium falciparum. Description: Screen against P. falciparum Asexual Blood Stage (ABS), at 5uM. It counts as functional, Dd2. Conditions: tested at 5 uM.
`COCCCN1CCCC12CCN(Cc1cccnc1OC)CC2`: the INHIBITION was 8.49%.

Turning to `c1cnc(N2CCOCC3(CCCN(Cc4cccs4)C3)C2)nc1` (stereo not drawn), the INHIBITION was found to be -15.6%.

`O=C1CSC(c2ccccc2)c2c(n(C3CCOCC3)[nH]c2=O)N1` (stereo not drawn): the INHIBITION was -34.2%.

For the molecule `Cc1noc(C)c1CN(Cc1cccnc1)C1CN2CCC1CC2` (stereo not drawn), the INHIBITION is -110%.

`O=S(=O)(c1ccccc1)N1C[C@@H]2CCN[C@@H]2C1`: the INHIBITION was 24.4%.

For the molecule `c1cnn(C[C@@H]2C[C@@H]3CN(CC4CC4)CC[C@@H]3N2c2nccs2)c1`, the INHIBITION is given as 89.9%.

As for `CN(C)CCN1CCN(CC2CC2)c2ncccc2C1`, the INHIBITION is reported as 10.4%.

With `O=C(Cn1ccc2ccc(Br)cc21)NC[C@@H]1CCCN2CCCC[C@H]12`, the INHIBITION is 79.3%.

`CC(Cc1c(F)cccc1F)NC(=O)CSCC(N)=O` (stereo not drawn): the INHIBITION was -46.4%.

In the case of `O=C(c1cccnc1)N1C[C@@H]2OCCN(CCN3CCCC3)[C@@H]2C1`, the INHIBITION was -134%.

`O=C1CSC(c2ccncc2)c2c[nH]nc2N1` (stereo not drawn): the INHIBITION is given as -101%.

Regarding `O=C(CCc1nccs1)N1CCC(C(=O)O)(c2ccccc2)CC1`, the INHIBITION is recorded as -56.3%.

Regarding `CN(C)C(=O)CN1CC=C(c2cnn(Cc3ccccc3)c2)CC1`, the INHIBITION was -52.4%.

Turning to `CCOC[C@@H]1CCC[C@@]12CN(Cc1cccnc1)CCO2`, the INHIBITION is given as -129%.

On to `CNC(=O)c1ccc2c(c1)C1(CCN(CCOC)CC1)C(=O)N2`, for which the INHIBITION came to -12.8%.

Turning to `Cc1n[nH]c2c1C(c1cc(F)cc(F)c1)SCC(=O)N2` (stereo not drawn), the INHIBITION is -23.5%.

As for `COc1ccc(CNC(=O)C2=NN(c3ccc(C)cc3)C(=O)CN2)cc1`, the INHIBITION is 75%.

In the case of `CN(C)C[C@@H]1CN(C2CCN(c3ccc(Cl)cc3)CC2)C[C@@H]1CO`, the INHIBITION was 88.5%.

`CN(Cc1ncc(C(C)(C)C)o1)CC1CCCN1c1cccnn1` (stereo not drawn): the INHIBITION was 80.7%.

Consider `CCOCC(O)CN1CCN(C(=O)Cc2ccc3c(c2)CCO3)CC1` (stereo not drawn), for which the INHIBITION is given as -3.91%.

`CN1CCN(c2ccc(F)cc2C(N)=O)CC1`: the INHIBITION is -105%.

`NC1(c2nc(C(F)(F)F)cc(=O)[nH]2)CCCCC1`: the INHIBITION was found to be 4.74%.

For the molecule `Cc1noc(C)c1CN1CC[C@@H]2O[C@H](COCC(C)C)CC[C@@H]21`, the INHIBITION is on record as -31.3%.

For `Cc1nn(C)cc1C1=NS(=O)(=O)N(C)C(C(=O)Nc2ccc(Br)cc2)=C1`, the INHIBITION was 90%.

For the molecule `COCCN1CC[C@H]2OCC[C@@H](C(=O)Nc3cccnc3)[C@@H]2C1`, the INHIBITION was -67.2%.

On to `NC(=O)CN1CCCN(C(=O)Cc2ccc(Br)cc2)CC1`, for which the INHIBITION is -114%.

With `O=C(C1CCCC1)N1CCO[C@@H]2CNC[C@@H]21`, the INHIBITION is 8.33%.

In the case of `COC(=O)CNC(=O)c1cn(Cc2ccccc2F)nn1`, the INHIBITION is -63.8%.
